Unmarked numbers belong to inactive results. The source made the active and inactive calls. The call rests on the fitted dose curve; in most records, active means well fitted curve in the direction sought with a large enough effect in the repeat runs; inconclusive means weak or mixed curves; inactive means flat fitted curve, though single readings scatter.
Assay: qHTS assay to test for compound auto fluorescence at 535 nm (green) in HEK293 cell free culture (AID 720682)
Conditions: cell-free medium, green autofluorescence 485/535 nm, hits give high values; series mostly up to 91.3 µM; activity change: at the top concentration
Description: U.S. Tox21 Program National Center for Advancing Translational Sciences [NCATS] NIH Chemical Genomics Center [NCGC] U.S. Environmental Protection Agency [EPA] National Institutes of Environmental Health Sciences [NIEHS] National Toxicology Program [NTP] U.S. Food and Drug Administration [FDA] Tox21 Assay Overview: Compound auto fluorescence often interferes with screening of the compound library against various biological targets and signaling pathways. Some of these compounds may have fluorophoric properties. Such properties may interfere with the assay outputs resulting in false positives and/or negatives. To decrease such complications and ensure the compound activities are relevant in terms of biological response, the Tox21 10K compound library was screened for auto fluorescence. From the fluorophores used as reporter signals in our screening assays, the auto fluorescence equivalencies of compounds against three fluorophores have been evaluated: Triamterene, Fluorescein and Rose Bengal sodium for blue, green and red fluorescence, respectively. The fluorescence intensities were measured using Excitation/Emission wavelengths at 405/460nm, 485/535nm and 540/590nm for blue, green and red labels, respectively. This assay includes the green fluorescence data.
Tox21 Assay Protocol Summary: 5 uL of culture medium (DMEM containing 10% FBS) per well was dispensed into black wall/clear bottom 1536-well plates using a Multidrop Combi Dispenser (ThermoFisher Scientific, Waltham, MA). After 23 nL compound or DMSO vehicle was transferred into assay plate by a pintool work station (Kalypsys, San Diego, CA), fluorescence intensities in the assay plates were measured by an Envision (PerkinElmer, Shelton, CT) plate reader using three labels for measuring blue, green and red fluorescence at […] 460, 535 and 590nm respectively.
On the % scale 0 is the no-effect control and ±100 the full control effect.

Row | Compound | activity change | outcome
1 | CN1CCN(C2=Nc3cc(Cl)ccc3Nc3ccccc32)CC1 | -0.0146% [at 46 µM] | –
2 | CNCC[C@@H](Oc1ccccc1C)c1ccccc1 | -0.14% [at 46 µM] | –
3 | N#Cc1c(F)cccc1F | -0.0692% | –
4 | CC(=O)NCCCS(=O)(=O)O | – | inactive
5 | O=C(O)/C=C/c1cnc[nH]1 | -0.0896% | –
6 | CCCCCCc1ccc(N)cc1 | 0.0569% | –
7 | Cc1cccc(C(C)(C)C)c1O | -0.114% | –
8 | CC[C@]12CCCN3CCc4c(n(c5ccccc45)C(=O)C1)[C@@H]32 | 0.026% [at 18.6 µM] | –
9 | CCCC(=O)OCC | -0.0072% | –
10 | CCCCc1cc2ccccc2c(OCCN(C)C)n1 | -0.13% [at 18.6 µM] | –
11 | Cc1ccccc1N=Nc1ccc(N=Nc2c(O)ccc3ccccc23)c(C)c1 | 0.0947% [at 46 µM] | –
12 | CC1(C)[C@H]2CC[C@]1(C)[C@H](O)C2 | – | inactive
13 | COc1cc(C(C)(C)C)c(O)c(C(C)(C)C)c1 | 0.0618% | –
14 | S=C(S)NCCNC(=S)S | -0.0171% | –
15 | NC(N)=N/N=C/c1c(Cl)cccc1Cl | 0.0375% [at 46 µM] | –
16 | CC(=O)c1c(C)c([N+](=O)[O-])c(C(C)(C)C)c([N+](=O)[O-])c1C | -0.206% | –
17 | CCCCCCCCCC=O | -0.0348% | –
18 | CCOC(=S)SSC(=S)OCC | – | inactive
19 | O=CNc1ccccc1 | -0.0176% | –
20 | CC(C)NCC(O)c1cc(O)cc(O)c1 (stereo not given) | -0.0124% [at 46 µM] | –

Row | Compound | activity change | outcome
21 | N#CCc1cccc(C(F)(F)F)c1 | -0.147% | –
22 | c1ccc(CNCc2ccccc2)cc1 | -0.129% | –
23 | c1ccc(-c2nc[nH]c2-c2ccccc2)cc1 | 0.0331% [at 46 µM] | –
24 | Nc1ccc(C(=O)Nc2ccccc2N)cc1 | -0.054% [at 46 µM] | –
25 | CN(c1nccc(=O)[nH]1)C1CCN(c2nc3ccccc3n2Cc2ccc(F)cc2)CC1 | -0.0804% [at 46 µM] | –
26 | CCN(CC)CCc1nc(-c2ccccc2)no1 | 0.0186% [at 18.6 µM] | –
27 | CCCCCCCCCCCCCCCC(=O)OC/C=C(C)/C=C/C=C(C)/C=C/C1=C(C)CCCC1(C)C | – | inactive
28 | NC(=S)N/N=C/c1cccnc1 | 0.0284% [at 46 µM] | –
29 | Cc1cc(C)c(S(=O)(=O)O)cc1N=Nc1cc(S(=O)(=O)O)c2ccccc2c1O | -0.985% | –
30 | CC(C(=O)O)c1ccc(C(=O)c2ccccc2)s1 (stereo not given) | -0.0099% [at 18.6 µM] | –
31 | O=C(O)Cc1sc(-c2ccccc2)nc1-c1ccc(Cl)cc1 | – | inactive
32 | CCCCOc1cc(C(=O)OCCN(CC)CC)ccc1N | -0.0782% [at 18.6 µM] | –
33 | CCCc1ccccc1 | -0.0365% | –
34 | Cc1cccc(OCCOc2cccc(C)c2)c1 | -0.0783% [at 95.7 µM] | –
35 | O=C(CCN1CCN2CCCC2C1)N1c2ccccc2Sc2ccc(Cl)cc21 (stereo not given) | -0.0554% [at 46 µM] | –
36 | CCOC(=O)C1=NN(c2ccccc2)C(=O)C1 | 0.0356% | –
37 | C[C@H](CCC(=O)O)[C@H]1CC[C@H]2[C@@H]3[C@H](O)C[C@@H]4C[C@H](O)CC[C@]4(C)[C@H]3CC[C@]12C | – | inactive
38 | C=CC(=O)OCC(C)OCC(C)OCC(C)OC(=O)C=C (stereo not given) | 0.0994% | –
39 | SC1CCCC1 | -0.0002% | –
40 | CC1CCc2cc(F)cc3c(=O)c(C(=O)O)cn1c23 (stereo not given) | -0.0263% [at 46 µM] | –

From PubChem BioAssay (Tox21)
